Calls of active or inactive are those of the source.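 How the source made its calls, unless noted: active means fluorescence slope after compound addition differing from the mean of all screened samples at 99.7% confidence, in either direction; inactive means the rest.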
Assays:
[1] = inhibitors of TNFa-induced NFkB p65 translocation, primary screen, imaging, HUVEC, MLSMR starter and 10KST1 sets (AID 438;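 active means inhibition above 20% together with a positive visual image hit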;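 further: compound added about 3h40 before a 20 min TNFalpha stimulation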;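 on inhibition: signal is the nuclear over cytoplasmic p65 intensity ratio per well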); conditions: HUVEC TNFa-induced p65 nuclear translocation; cell count: measured here: nuclei count (cytotoxicity indicator), at 2.08 µM; inhibition: at 2 µM, stronger effect = higher value, 0% TNFa-plus-vehicle, 100% no-TNFa wells
[2] = inhibitors of mutant huntingtin aggregation, primary screen, imaging, exon1htt(103Q)mCFP cells, high-content imaging (AID 483;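 active means visual image review flags a hit and inhibition of aggregation exceeds 20%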;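 further: compound exposure lasted 3 days before fixation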;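 on nuclei count: percent of the per-plate median nuclei count of sample wells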); conditions: exon1htt(103Q)mCFP cell line, aggregate imaging, at 2 µM; inhibition of aggregation: stronger effect = higher value; nuclei count: measured here: cell count, toxicity
[3] = inhibitors of E-selectin induction by TNFa, primary screen, imaging, HUVEC, immunofluorescence, MLSMR starter and 10KST1 sets (AID 487;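 active means visually confirmed hit in the image check and inhibition above 20%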;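 on inhibition: signal is fraction of cell area covered by stained E-selectin grains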;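 on nuclei count: 100% = median nuclei count of all wells on the same plate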); conditions: HUVEC TNFalpha-induced E-selectin immunofluorescence imaging, at 2 µM; inhibition: stronger effect = higher value; nuclei count: measured here: cell number, toxicity
[4] = target: Voltage-gated potassium channel subunit beta-2 (Rattus norvegicus) (UniProt P62483); assay: KvBeta enzyme negative modulators, primary screen, biochemical, NADPH fluorescence (AID 622;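 active means fluorescence slope higher than the sample average by over 3 SD, cut at about -0.22 in these data, passing the limit was not always enough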;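 further: slope of raw intensity against log time taken from 70 to 1610 s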); conditions: recombinant KvBeta, 4-cyanobenzaldehyde reduction, at 10 µM, stronger effect = higher value
Chain of Voltage-gated potassium channel subunit beta-2 (Rattus norvegicus) (P62483 whole entry, looked up): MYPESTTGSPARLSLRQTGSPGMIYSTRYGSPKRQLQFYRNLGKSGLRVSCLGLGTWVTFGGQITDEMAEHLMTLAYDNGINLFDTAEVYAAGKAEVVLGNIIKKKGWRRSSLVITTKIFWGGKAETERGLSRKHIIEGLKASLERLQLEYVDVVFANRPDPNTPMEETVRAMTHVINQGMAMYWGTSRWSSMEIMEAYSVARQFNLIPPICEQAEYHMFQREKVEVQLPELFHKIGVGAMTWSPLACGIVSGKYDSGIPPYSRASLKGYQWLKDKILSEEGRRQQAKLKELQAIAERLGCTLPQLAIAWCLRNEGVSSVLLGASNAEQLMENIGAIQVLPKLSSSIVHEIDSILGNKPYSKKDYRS

[5] = target: Voltage-gated potassium channel subunit beta-2 (Rattus norvegicus) (UniProt P62483); assay: KvBeta positive modulators, primary screen, biochemical, NADPH fluorescence (AID 623;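 active means NADPH fluorescence slope more negative than the mean of all samples by about 3 SD, 99.7% confidence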;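 further: fluorescence intensity change per second fitted from 20 to 320 s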); conditions: Recombinant KvBeta, NADPH fluorescence decrease slope, 10 min; at 10 µM; stronger effect = lower value
[6] = target: Alpha-2C adrenergic receptor (Homo sapiens) (UniProt P18825); assay: modulators of alpha2C/GIRK thallium flux, primary screen, cell-based, HEK293 alpha2C/GIRK1/2 (AID 624); conditions: thallium flux BTC fluorescence, at 10 µM, actives lie on both sides;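 further: slope of fluorescence ratio to pre-addition baseline per second over 15 to 24 s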
Chain of Alpha-2C adrenergic receptor (Homo sapiens) (P18825 whole entry, looked up): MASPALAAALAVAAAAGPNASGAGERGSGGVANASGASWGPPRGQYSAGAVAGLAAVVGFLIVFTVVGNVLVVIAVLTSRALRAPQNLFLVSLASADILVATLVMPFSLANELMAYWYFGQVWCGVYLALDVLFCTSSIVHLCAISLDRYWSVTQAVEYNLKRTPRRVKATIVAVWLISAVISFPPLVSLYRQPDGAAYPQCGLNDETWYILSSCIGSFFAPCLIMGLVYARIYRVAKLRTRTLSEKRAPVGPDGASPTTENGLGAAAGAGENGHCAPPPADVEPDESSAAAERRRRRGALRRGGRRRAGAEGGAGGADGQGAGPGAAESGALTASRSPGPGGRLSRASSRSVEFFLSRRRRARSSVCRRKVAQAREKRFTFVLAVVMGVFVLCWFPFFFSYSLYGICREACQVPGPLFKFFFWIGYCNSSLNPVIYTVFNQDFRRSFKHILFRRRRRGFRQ

[7] = inhibitors of Sendai virus-induced IRF3 signaling, primary screen, TLR/RLR signaling modifier project, cell-based, Sendai virus stimulus, luciferase, 10K MLSCN set (AID 602276;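 active means inhibition at or above 50% at 10 µM; inactive means inhibition below 50%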;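 further: firefly luciferase from ISG56 promoter only with Renilla not read in this screen; 0% = Sendai virus plus DMSO and 100% = medium plus DMSO without virus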); conditions: HEK293 RL24 IRF3 luciferase reporter, at 10 µM, stronger effect = higher value
[8] = inhibitors of poly I:C-induced TLR3 signaling, primary screen, cell-based, poly I:C stimulus, luciferase, 10K MLSCN set (AID 602277;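 active means inhibition of the reporter signal at or above 50%; inactive means inhibition below 50%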); conditions: HEK293-TLR3 RL24 IRF3 luciferase reporter, at 10 µM, stronger effect = higher value

Compound	cell count [1]	inhibition [1]	inhibition of aggregation [2]	nuclei count [2] [%]	inhibition [3]	nuclei count [3] [%]	fluorescence slope [4]	NADPH fluorescence slope [5]	slope [6]	inhibition [7]	inhibition [8]
CC(C)COC(=O)C1[C@H]2C(=O)N(Cc3cccs3)C[C@]23C=C[C@H]1O3 (stereo partly drawn)	483	3.3% (inactive)	-2.4% (inactive)	97.4	-44.8% (inactive)	127	-0.393 (inactive)	-1.4e-05 (inactive)	0.00385 (inactive)	9.95% (inactive)	32.4% (inactive)
CCn1c(SCC(=O)Nc2ccccc2F)nc2c(c1=O)SC(C)C2 (stereo not drawn)	339	-2.2% (inactive)	-3.7% (inactive)	104	-2% (inactive)	117	-0.554 (inactive)	-3.3e-06 (inactive)	0.00612 (inactive)	3.68% (inactive)	8.8% (inactive)
COC(=O)CCCCC(=O)C1C(=O)CC(C)(C)C(C(=O)OC)C1=O (stereo not drawn)	431	-0.3% (inactive)	-13.3% (inactive)	96.5	-1.3% (inactive)	121	-0.49 (inactive)	4.5e-05 (inactive)	0.00358 (inactive)	-9.68% (inactive)	3.35% (inactive)
O=C(CN(CC1CCCO1)C(=O)CCC(=O)Nc1ccccn1)NCC1CCCO1 (stereo not drawn)	634	-1.6% (inactive)	-13.7% (inactive)	122	-8.5% (inactive)	122	-0.421 (inactive)	-3e-05 (inactive)	0.00568 (inactive)	13.4% (inactive)	15.3% (inactive)
CC1(C)CC(=O)CC(C)(C)N1OC(=O)c1ccccn1	362	1% (inactive)	-6.4% (inactive)	97.7	-4.9% (inactive)	102	-0.495 (inactive)	2e-05 (inactive)	0.00619 (inactive)	-2.81% (inactive)	25.3% (inactive)
Cc1cccn2c(=O)c3cc(C(=O)N4CCCc5ccccc54)n(C)c3nc12	232	15.9% (inactive)	10.9% (inactive)	98.7	29.9% (inactive)	96	-0.556 (inactive)	-3.1e-05 (inactive)	0.00631 (inactive)	6.77% (inactive)	17.7% (inactive)
CC(=O)n1nc(-c2ccco2)nc1SCc1ccccc1	573	2.8% (inactive)	25.1% (inactive)	100	-122% (inactive)	94.1	-0.599 (inactive)	1.3e-05 (inactive)	0.00839 (inactive)	-22.5% (inactive)	-108% (inactive)
O=C(Nc1ccc2c(c1)OCO2)C(c1ccccc1)N1CCC2(CC1)OCCO2 (stereo not drawn)	649	2% (inactive)	-13.5% (inactive)	107	23.5% (inactive)	115	-0.51 (inactive)	3.6e-05 (inactive)	0.00477 (inactive)	-14.7% (inactive)	1% (inactive)

Reference: PubChem BioAssay
